From the supplement of paper PMC6555819

Tests used:
Assay in all cases: PBM binding z-score (relative to random genomic background probes); higher = stronger binding; sequences stand for … in GC…GCGATTGACAGCGTAGAATGAAGG
[1] = tested on: FXR:RXRa (NR concentration 270 nM, RXRa partner concentration 90 nM)
Summary of the method: (§1)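 Scanned fluorescence from custom Agilent 4×180K protein-binding microarrays was regression-normalized. Binding z-scores use random background probes as reference. Ligand-free nuclear receptor dimers were incubated on the arrays for 1 h and detected with antibodies against each partner (one per run).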

[2] = tested on: LXRa:RXRa (NR concentration 270 nM, RXRa partner concentration 90 nM)
Summary of the method: as §1

[3] = tested on: LXRa homodimer (NR concentration 270 nM)
Summary of the method: as §1

[4] = tested on: LXRb:RXRa (NR concentration 270 nM, RXRa partner concentration 90 nM)
Summary of the method: as §1

[5] = tested on: LXRb homodimer (NR concentration 270 nM)
Summary of the method: as §1

[6] = tested on: PPARa:RXRa (NR concentration 270 nM, RXRa partner concentration 90 nM)
Summary of the method: as §1

[7] = tested on: PPARg:RXRa (NR concentration 180 nM, RXRa partner concentration 90 nM)
Summary of the method: as §1

[8] = tested on: PPARg:RXRa 270nM:90nM, anti-RXR (NR concentration 270 nM, RXRa partner concentration 90 nM)
Summary of the method: as §1

[9] = tested on: PPARg:RXRa 30nM:10nM, anti-RXR (NR concentration 30 nM, RXRa partner concentration 10 nM)
Summary of the method: as §1

[10] = tested on: PPARg:RXRa 90nM:30nM, anti-RXR (NR concentration 90 nM, RXRa partner concentration 30 nM)
Summary of the method: as §1

[11] = tested on: PPARg:RXRa DBDmut IVT, anti-RXR (DBD mutation: RXRa K156A/R161A, NR concentration 270 nM, RXRa partner concentration 90 nM)
Summary of the method: as §1

[12] = tested on: PPARg:RXRa IVT, anti-PPARg (NR concentration 270 nM, RXRa partner concentration 90 nM)
Summary of the method: as §1

[13] = tested on: PPARg DBDmut:RXRa IVT, anti-PPARg (DBD mutation: PPARg1 K132A/R137A, NR concentration 270 nM, RXRa partner concentration 90 nM)
Summary of the method: as §1

[14] = tested on: PPARg DBDmut IVT, anti-PPARg (DBD mutation: PPARg1 K132A/R137A, NR concentration 270 nM)
Summary of the method: as §1

[15] = tested on: PPARg homodimer (NR concentration 180 nM)
Summary of the method: as §1

[16] = tested on: PXR:RXRa (NR concentration 270 nM, RXRa partner concentration 90 nM)
Summary of the method: as §1

[17] = tested on: PXR homodimer (NR concentration 270 nM)
Summary of the method: as §1

[18] = tested on: RARa:RXR (NR concentration 270 nM, RXRa partner concentration 90 nM)
Summary of the method: as §1

[19] = tested on: RARa homodimer (NR concentration 270 nM)
Summary of the method: as §1

[20] = tested on: RARb:RXRa (NR concentration 270 nM, RXRa partner concentration 90 nM)
Summary of the method: as §1

Sequence | PBM binding z-score [1] | PBM binding z-score [2] | PBM binding z-score [3] | PBM binding z-score [4] | PBM binding z-score [5] | PBM binding z-score [6] | PBM binding z-score [7] | PBM binding z-score [8] | PBM binding z-score [9] | PBM binding z-score [10] | PBM binding z-score [11] | PBM binding z-score [12] | PBM binding z-score [13] | PBM binding z-score [14] | PBM binding z-score [15] | PBM binding z-score [16] | PBM binding z-score [17] | PBM binding z-score [18] | PBM binding z-score [19] | PBM binding z-score [20]
AAATGTAGGTTACATCCGGGTCATTCAGGCTATG | 2.37 | 4.34 | 1.56 | 2.86 | 0.424 | 4.62 | 6.92 | 5.78 | 2.95 | 5.22 | 8.29 | 8.08 | 3.52 | 2.02 | 2.68 | 3.79 | 2.33 | 3.75 | 1.1 | 2.28
AATACAGGGTCATCGTGGGCCAGAGTACGCACAG | 7.26 | 6.08 | 2.41 | 4.65 | 0.911 | 5.96 | 6.73 | 5.81 | 2.73 | 4.56 | 2.57 | 4.37 | 0.764 | 1.07 | 2.16 | 4.59 | 0.368 | 4.92 | 0.514 | 4.36
ACTAGTTGGTCAGGTGAGGTCACACACAATTCGG | 3.87 | 3.4 | 2.65 | 3.35 | 0.501 | 3.83 | 2.36 | 2.68 | 0.906 | 1.88 | 1.77 | 3.37 | 0.914 | 0.637 | 3.1 | 5.46 | 2.28 | 4.89 | 2 | 3.44
CAAACTAGGTCAAGGTTAAAGTCGGTTTGTGCCA | 4.21 | 3.75 | 1.17 | 2.93 | 0.57 | 5.22 | 9.29 | 8.04 | 6.64 | 9.18 | 8.28 | 8.73 | 1.13 | 0.568 | 2.77 | 3.05 | 0.428 | 3.41 | 0.337 | 4.2
ATATGTAGGTTCAGGGTCATTCAGGTTGGTTCGC | 4.82 | 4.56 | 2.81 | 4.44 | 1.46 | 5.2 | 7.3 | 7.14 | 6 | 7.46 | 3.41 | 4.69 | 1.38 | 1.25 | 3.72 | 5.44 | 5.1 | 5.15 | 2.39 | 3.41
GCTTACGGGTCAAGGGTTATAGCATGAATAGAAT | 7 | 4.33 | -0.0628 | 4.68 | 0.59 | 6.34 | 9.43 | 7.41 | 6.16 | 8.05 | 3.76 | 5.31 | 1.91 | 1.82 | 3.12 | 4.69 | 0.12 | 7.06 | 0.958 | 4.27
GGAACGAGGGCATTCGAGTTGATTGCATGGCGAT | 0.926 | 1.7 | -0.316 | 0.105 | -0.391 | 1.4 | 0.653 | 0.598 | -0.244 | 0.242 | 2.85 | 2.45 | 0.178 | -0.205 | -0.105 | 3.88 | 1.55 | 1.03 | -0.634 | 1.84
CGTCCAAGGTCAGAGAGGTCAGTGCATGCCGAGT | 5.87 | 4.93 | 3.33 | 4.41 | 0.554 | 4.76 | 3.48 | 4.37 | 0.807 | 2.76 | 3.03 | 3.39 | -0.458 | -1.04 | 4.89 | 5.91 | 11.5 | 5.08 | 1.45 | 5.17
ACTTACGGGTCAACGAGGTTATCGCACGCGTATA | 7.3 | 5.42 | 1.07 | 4.36 | 1.13 | 5.83 | 5.87 | 5.69 | 2.32 | 4.5 | 4.15 | 4.2 | 2.65 | 1.38 | 3.14 | 5.58 | 4.21 | 5.88 | 0.958 | 4.4
CCTGCTAGGTCATGGTCACCTAATCTACAGTATG | 3.67 | 2.86 | 0.345 | 2.19 | -0.376 | 3.56 | 3.28 | 3.54 | 1.07 | 2.72 | 5 | 5.09 | 0.83 | 0.207 | 1.89 | 1.82 | -0.294 | 2.75 | -0.115 | 3.98
GCTGCTAGGTCAGGTCGGTCAGCTAACGGGTACG | 1.34 | 1.02 | 0.025 | 0.546 | -0.437 | 1.77 | 0.669 | 1.4 | -0.193 | 0.397 | 2.59 | 2.88 | -0.904 | -0.563 | 0.777 | 0.726 | -0.37 | 1.37 | -0.616 | 3.88
AGTCAAAGTTCACTACGTAACGTAAGATTCAGCT | 5.22 | 4.81 | 2.75 | 3.23 | 1.32 | 3.94 | 5.52 | 5.28 | 2.81 | 4.64 | 0.373 | 1.98 | 1.52 | 1.04 | 1.69 | 3.72 | 2.5 | 2.71 | 1.15 | 4.47
CGAACTAGGTCAGAACAGGATAGTGAAGGATGAT | 1.16 | 0.877 | -0.252 | 0.463 | -0.465 | 3.33 | 5.21 | 4.24 | 1.75 | 3.34 | 7.17 | 7.33 | 2.09 | 2.21 | 1.07 | 0.283 | 0.0335 | 1.12 | 0.743 | 2.97
TGAATGTGGTTAAAGATCAGGGAACGTGGCGTCG | -0.133 | -0.264 | 0.0303 | -0.186 | 0.696 | 0.692 | 1.33 | 2.69 | 1.45 | 2.47 | -0.308 | 0.475 | 0.142 | 1.06 | 0.818 | -0.282 | -0.00828 | -0.185 | 0.484 | -0.112
TCATATAGGTAAAAGGTGTAAGTCGGTGTGGTAA | 1.13 | 1.12 | -0.0427 | 1.14 | 0.187 | 3.18 | 5.19 | 6.1 | 5.92 | 7.17 | 4.99 | 3.58 | 1.13 | 0.898 | 1.04 | 0.588 | 0.592 | 0.719 | 0.894 | 0.49
CGTCCAAGGTCAATGCTAGGTCAGCGAAAGCATT | 6.63 | 5.79 | 2.77 | 4.08 | 1.43 | 5.16 | 4.44 | 4.73 | 1.24 | 3.25 | 3.48 | 4.11 | 0.86 | 0.428 | 7.14 | 4.98 | 1.31 | 6.26 | 1.36 | 5.17
ATCGAAAGGTCGTGAGGTGAGTAAACAGAAAGGC | 5.42 | 3.82 | 0.314 | 3.14 | 0.648 | 5.03 | 3.9 | 4.4 | 1.22 | 2.97 | 0.111 | 2.34 | 1.06 | 0.746 | 1.39 | 2.84 | 0.0266 | 4.08 | 0.931 | 3.94
AGAATGAGGTTATACGCAGATCAGGGAAGAAAGT | 2.11 | 2.13 | -0.247 | 1.68 | -0.102 | 3.39 | 1.58 | 2.01 | 0.827 | 1.45 | 2.73 | 2.31 | 1.31 | 0.997 | 0.831 | 1.14 | 0.481 | 1.59 | 0.675 | 1.52
